LASV entry inh = blocks Lassa virus binding to or entry into cells | Potency, µM (doses to about 37.9 µM), hits mostly inhibitors | Lassa virus pseudotype entry inhibition, cell reporter | hit rate 1.2% among 300,000 | AID 540256; calls by dose curve; tested in HEK293 cells; note: nearly all actives have a fitted effect of over 50% in size
Vaccinia Venus = vaccinia inhibition (Venus reporter); Vaccinia virus Venus reporter expression, fluorescence; Potency, µM (doses to about 36.5 µM), hits mostly inhibitors; hit rate 0.46% among 330,000; calls by dose curve; tested in A549 cells; note: nearly all actives have a fitted effect of over 30% in size
Shiga toxin inh = inhibitors of Shiga toxin in Vero cells | Vero cells, Shiga toxin protein synthesis inhibition reporter | inhibition, % at 38.7 µM | hit rate 9.2% among 290,000 | AID 2315; in the data active = inhibition mostly above about 28%, no sharp cut-off; inactive = mostly below about 43%
VACV mCherry inh = vaccinia inhibition (mCherry reporter) | hit rate 0.63% among 310,000 | Potency, µM (doses to about 36.5 µM), most hits filed as inhibitors | Vaccinia virus mCherry reporter infection, fluorescence; calls by dose curve; tested in A549 cells; note: nearly all actives have a fitted effect of over 35% in size
MARV entry inh = blocks Marburg virus binding to or entry into cells | Marburg virus pseudotyped entry inhibition, cell reporter | Potency, µM (highest dose often 37.8 µM), usual class: inhibitors | hit rate 1.8% among 300,000 | AID 540276; calls by dose curve; tested in HEK293 cells
CHX counter = counter-screen hit for Shiga toxin inhibitors, cycloheximide; max response, %; hit rate 12% among 300,000; cell reporter, cycloheximide protein synthesis inhibition counterscreen; in the data active = max response mostly above about 13%, no sharp cut-off; inactive = mostly below about 14%; note: read at 38.3 µM for the half of the compounds with a filed dose
Each line names hits and unclear results; the compound was inactive in the other large screens. Shown is part of a subset that was picked to be rich in hits.

Brc1ccc(-c2noc(C3CCCCC3)n2)cc1	Shiga toxin inh 34.1, CHX counter 14.0
CN1CCCN(C(=O)COc2ccc(Br)cc2)CC1	none (no result: LASV entry inh, Vaccinia Venus, VACV mCherry inh, MARV entry inh)
CCOc1ccc(C(=O)Nc2nnn(CC)n2)cc1	LASV entry inh inconclusive, Shiga toxin inh 75, CHX counter 36 (no result: Vaccinia Venus, VACV mCherry inh)
C/C(=N\NC(=S)NCc1ccccc1)c1cccc(Br)c1	LASV entry inh inconclusive, Shiga toxin inh 68, CHX counter 49
CCCOc1cccc(C2c3c(oc4ccc(F)cc4c3=O)C(=O)N2c2nc(C)c(C(C)=O)s2)c1 (stereo unspecified)	MARV entry inh inconclusive (no result: Shiga toxin inh, CHX counter)
Cc1ccccc1-c1nnc(SCCC(=O)N2CCOCC2)o1	Shiga toxin inh 70, MARV entry inh inconclusive, CHX counter 23 (no result: LASV entry inh)
Cc1ccccc1NC(=O)Cn1nc(C(=O)O)c2ccccc2c1=O	none
NC(=O)c1ccccc1NC(=O)/C=C/c1ccccc1	Shiga toxin inh 63, MARV entry inh inconclusive, CHX counter 34
N#Cc1ccc(Nc2ccccc2)c(N)c1	none (no result: VACV mCherry inh)
Cc1ccc(OCC(=O)Nc2ccc(F)cc2)cc1C	Shiga toxin inh 46, CHX counter 39
CC(=O)N1N=C(c2ccc(C)cc2)OC1c1ccc(C)cc1 (stereo unspecified)	CHX counter 22.2 (no result: Vaccinia Venus, VACV mCherry inh)
O=C(NCCCN1CCOCC1)c1cc(-c2ccccc2)on1	LASV entry inh inconclusive, Shiga toxin inh 137, VACV mCherry inh inconclusive, CHX counter 13
COc1ccc(S(=O)(=O)N(C)c2ccc(C(=O)Nc3ccccc3C(=O)N3CCOCC3)cc2)cc1OC	none
CCCOc1ccc(-c2cn3ccccc3n2)cc1	none (no result: LASV entry inh, Vaccinia Venus, VACV mCherry inh, MARV entry inh)
O=C(CC1S/C(=N/N=C2CCCCCC2)NC1=O)Nc1ccccc1C(F)(F)F (stereo unspecified)	none (no result: LASV entry inh)
CCOC(=O)C1CCCN(Cc2ccc(O)c(OC)c2)C1 (stereo unspecified)	none (no result: Vaccinia Venus, VACV mCherry inh)
O=C(NCCCCc1ccccc1)Nc1ccc(F)cc1	Shiga toxin inh 31.1 (no result: LASV entry inh, Vaccinia Venus, VACV mCherry inh, MARV entry inh)
Cc1ccccc1NC(=O)NCCc1ccc(Cl)cc1	none (no result: LASV entry inh, Vaccinia Venus, VACV mCherry inh, MARV entry inh)
Cc1ccc(CC(=O)O/N=C(\N)c2cccc([N+](=O)[O-])c2)cc1	CHX counter 15 (no result: Vaccinia Venus, VACV mCherry inh)
Cc1ccc(NC(=O)CSc2ncccn2)cc1F	Shiga toxin inh 64, CHX counter 46 (no result: LASV entry inh, MARV entry inh)
COC(=O)[C@@H]1C=C[C@H](C)[C@H](CCOc2ccccc2)O1	none (no result: LASV entry inh, Vaccinia Venus, Shiga toxin inh, VACV mCherry inh, CHX counter)
N#CC1(c2ccc(NC(=O)c3ccccc3F)cc2)CCCC1	LASV entry inh inconclusive, Shiga toxin inh 62, MARV entry inh inconclusive, CHX counter 45
CCCCCCNc1ccc(/C=C/c2ccnc3ccccc23)cc1	none (no result: LASV entry inh, Shiga toxin inh, MARV entry inh, CHX counter)
CN(C)c1ccc(/C=C2\SC(N3CCCCC3)=NC2=O)cc1	CHX counter 41 (no result: LASV entry inh, Vaccinia Venus, Shiga toxin inh, VACV mCherry inh, MARV entry inh)
COc1ccc(CCNC(=O)Cc2cccs2)cc1OC	none
Cc1ccccc1N(C(=O)CCC(=O)Nc1ccccn1)C(C(=O)NC(C)C)c1ccc(O)cc1 (stereo unspecified)	MARV entry inh 7.1µM
CCCN1C(=O)c2ccccc2NC1c1cc(OC)c(OC)c(OC)c1 (stereo unspecified)	none
O=C(COc1ccccc1Cl)Nc1ccccc1C(=O)Nc1cccc(C(=O)O)c1	CHX counter 40 (no result: LASV entry inh, Vaccinia Venus, VACV mCherry inh, MARV entry inh)
COc1ccc(NC(=O)Cc2c(Sc3ccccc3)c3ccccc3n2C)cc1	none
COC(=O)CC(Oc1c(C)n(C)c2ccccc2c1=O)c1ccccc1 (stereo unspecified)	none (no result: LASV entry inh, Vaccinia Venus, Shiga toxin inh, VACV mCherry inh, CHX counter)
CCOC(=O)/C(C(=O)Nc1ccccc1Cl)=C1/NC(C)(C)Cc2ccccc21	MARV entry inh inconclusive
N#Cc1ccsc1NC(=O)CCN1CCN(C(c2ccccc2)c2ccccc2)CC1	LASV entry inh inconclusive, MARV entry inh 10µM
N#CC1=C(N)Oc2c(ccc3ccccc23)C1c1cccs1 (stereo unspecified)	LASV entry inh inconclusive, Vaccinia Venus inconclusive, Shiga toxin inh 48, VACV mCherry inh inconclusive, MARV entry inh inconclusive, CHX counter 23
O=C(Cc1ccccc1)Nc1ccc(N2CCCCC2)cc1	Shiga toxin inh 83, CHX counter 31 (no result: Vaccinia Venus, VACV mCherry inh)
C=C1C=C(C(F)F)n2ncc(C(=O)N3CCN(c4ccccc4)CC3)c2N1	VACV mCherry inh inconclusive (no result: LASV entry inh, Shiga toxin inh, MARV entry inh, CHX counter)
COc1ccc(C(=O)Nc2ccc3nc(SCC(=O)N4CCCC4)sc3c2)cc1	none (no result: Shiga toxin inh, CHX counter)
COc1ccccc1CNC(=O)c1ccc2nc3[nH]c4ccccc4c3nc2c1	LASV entry inh inconclusive, Vaccinia Venus 10µM, VACV mCherry inh 8.9µM, MARV entry inh inconclusive
Cc1ccc(NC(=O)CCc2nnc3ccc(N4CCC5(CC4)OCCO5)nn23)nc1	none (no result: LASV entry inh, Vaccinia Venus, VACV mCherry inh, MARV entry inh)
CCN(CC1CCCO1)C(=O)c1cc(COc2cc(C)c(Cl)c(C)c2)on1 (stereo unspecified)	Shiga toxin inh 73, CHX counter 44 (no result: LASV entry inh, Vaccinia Venus, VACV mCherry inh, MARV entry inh)
COc1ccccc1N1CCN(CCn2c(=O)c3c(c4ccccc4n3C)n(C)c2=O)CC1	none (no result: LASV entry inh, Shiga toxin inh, MARV entry inh, CHX counter)
CC(=O)c1cccc(NC(=O)c2nc3ccccc3nc2N2CCCCC2)c1	none (no result: Shiga toxin inh, MARV entry inh, CHX counter)
CC(C)(C)C(=O)CSc1nc2ncc(Br)cc2[nH]1	Vaccinia Venus inconclusive, CHX counter 36 (no result: VACV mCherry inh)
Cc1cc(C(=O)Nc2cccc(-c3nc(CNC(=O)c4ccccc4C(F)(F)F)c(C)o3)c2)c(C)o1	none (no result: LASV entry inh, Shiga toxin inh, MARV entry inh, CHX counter)
C=CCC[C@H](Cc1ccc(F)cc1)C(=O)OC[C@@H](NC(=O)[C@H](CC=C)CC(=O)NCCO)C(C)(C)C	none (no result: LASV entry inh, Shiga toxin inh, MARV entry inh, CHX counter)
Cn1c(=O)n(CCCOc2ccc(Cl)cc2)c2ccccc21	CHX counter 19.3 (no result: VACV mCherry inh)
C/C(=N\Nc1ccc(Cl)cc1)c1ccncc1	CHX counter 21
CCOC(=O)C(=COC(=O)c1ccccc1)NC(=O)Cc1ccccc1	none (no result: Shiga toxin inh, CHX counter)
Cc1ccc(C(=O)Nc2nnc(-c3ccco3)o2)cc1	LASV entry inh inconclusive, MARV entry inh inconclusive, CHX counter 44
COc1ccc(-c2nc3ccccn3c2Cl)cc1	LASV entry inh 3.5µM, MARV entry inh inconclusive, CHX counter 41
